Experimental data from PubChem BioAssay AID1259309 (ICCB-Longwood Screening Facility, Harvard Medical School, 2017).
Values joined by “and” are separate entries in the source; they are usually repeats but may differ in a detail not shown here. Identical values can stand only once. Screen size: about 330,000 compounds; about 1,800 (0.55%) were called active. No stated cut-off is given here; in the data, active means growth inhibition above about 68%; inactive means the rest. The full list was thinned out, with actives kept by preference.

Assay: growth inhibition of ugtP-null S. aureus, primary screen, RN4220 ugtP deletion, OD600 (AID 1259309);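 further: plate controls were untreated wells for no effect and antibiotic for full effect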
Conditions: 16 h, active compounds read high

Row | Structure (SMILES) | growth inhibition
1 | CCOC(=O)c1c(NC(=O)C(C)Sc2c[nH]c3ccccc23)sc2c1CCC2 (centres undefined) | 25.3% (inactive)
2 | CC(Oc1ccc2ccccc2c1)C(=O)NNC(=S)NC(=O)c1ccco1 (centres undefined) | 91.7% (active)
3 | OCc1ccc(OCCCOc2cccc3cccnc23)cc1 | -3.52% (inactive)
4 | Cc1cc(C=NNC(=O)c2ccccn2)c(C)n1-c1cccc([N+](=O)[O-])c1 | 6.51% (inactive)
5 | O=C(/C=C/c1ccco1)NC(=S)Nc1ccccc1Br | 90.7% (active)
6 | Cc1nn(-c2ccccc2)c(Cl)c1C=NO | -0.481% (inactive)
7 | Cc1csc(Nc2ccc(Cl)cc2)[n+]1-c1ccc(Cl)cc1 | 94.3% (active)
8 | CCCCCN1CC(O)=C(c2ccccc2)C1=N | 2.59% (inactive)
9 | C[C@]12CCC3c4ccc(O)cc4CCC3C1CCC2OC(=O)CCC(=O)O (some centres undefined) | 1.18% (inactive)
10 | COc1ccc(C=NNC(=O)c2cc[n+]([O-])cc2)cc1 | 2.45% (inactive)
11 | COc1ccc(C=NNC(=O)c2ccccc2OC)cc1COc1ccccc1[N+](=O)[O-] | 4.98% (inactive)
12 | CCC1CCCCN1C(=O)NC(CCSC)C(=O)OC (centres undefined) | 7.53% (inactive)
13 | CC(=O)c1ccc(NC(=S)NC(=O)CC(C)C)cc1 | 29.6% (inactive)
14 | CC(C)(C=NO)/[N+]([O-])=C/c1ccco1 | 3.75% (inactive)
15 | Cn1c2ccccc2c2nnc(NN=Cc3ccc(O)cc3)nc21 | 3.8% (inactive)
16 | Cc1nc2c(-c3ccccc3)c(C)[nH]n2c(=O)c1Cl | 3.35% (inactive)
17 | COc1ccccc1C(=O)Nc1ccccc1C(=O)Nc1ccccc1 | 6.78% (inactive)
18 | O=C(CC(O)(C(F)(F)F)C(F)(F)F)Nc1ccc(Cl)c(Cl)c1 | 100% (active)
19 | O=C(CN1CCN(Cc2ccccc2)CC1)NN=Cc1ccc(Br)s1 | -1.87% (inactive)
20 | COc1ccc2c(c1)C(=O)CC(c1ccccc1)O2 (centres undefined) | 6.73% (inactive)
21 | CCCc1ccc(OCC(=O)NNC(=S)NC(=O)c2ccco2)cc1 | 96% (active)
22 | CCC(=O)CC(c1ccc([N+](=O)[O-])cc1)c1c(O)c2ccccc2oc1=O (centres undefined) | 12% (inactive)
23 | COc1cc(C(=O)NN=Cc2cc([N+](=O)[O-])cs2)cc(OC)c1OC | 2.4% (inactive)
24 | CC1CN(C(C)CO)C(=O)Cc2cc(NC(=O)CCC(F)(F)F)ccc2OC1CN(C)S(=O)(=O)c1ccc(Cl)cc1 (centres undefined) | 4.94% (inactive)

Row | Structure (SMILES) | growth inhibition
25 | CC1=NOC(=O)C1=Cc1ccc(-c2ccc(Cl)c(C(=O)O)c2)o1 | 2.05% (inactive)
26 | Cc1cccc(NC(=O)c2ccc([N+](=O)[O-])o2)c1 | 21.9% (inactive)
27 | O=C(CSc1nc2ccccc2c(=O)n1-c1ccccc1F)N1CCOCC1 | -0.774% (inactive)
28 | COc1ccc(C(=O)NN=Cc2ccc(OC)c(CN3CCCc4ccccc43)c2)cc1 | -10.3% (inactive)
29 | CC(=NNc1ccc(C(F)(F)F)cn1)c1ccncc1 | 1.19% (inactive)
30 | CC1CN(C(C)CO)C(=O)Cc2cc(NC(=O)C3CC3)ccc2OC1CN(C)Cc1ccc(Oc2ccccc2)cc1 (centres undefined) | 9.46% (inactive)
31 | Cc1ccc(NC(=S)Nc2ccc(F)cc2)cc1 | -2.35% (inactive)
32 | CC(C)C(=O)NC(=S)Nc1ccccc1F | 14.2% (inactive)
33 | O=c1c2ccccc2nc(/C=C/c2ccc(F)cc2)n1-c1ccccc1O | 97.9% (active)
34 | Cc1cc(C)n(C(=O)C(C#N)=NNc2cc(Cl)cc(Cl)c2)n1 | 99.7% (active)
35 | CC(=NN=C1SC(CC(=O)O)C(=O)N1c1ccccc1)c1ccc(C)cc1 (centres undefined) | 7.85% (inactive)
36 | COc1ccccc1C(=O)NCC(=O)OCC(=O)Nc1nnc(-c2ccccc2)o1 | -1.67% (inactive)
37 | COc1cccc(C=NNC(=O)c2cc(-c3cccn3C)n[nH]2)c1 | -20.1% (inactive)
38 | Cc1nn(-c2ccccc2)c(Cl)c1/C=C/C(=O)c1ccc(O)cc1 | 86.2% (active)
39 | Cc1cccc(-n2c(C)cc(C=NNC(=O)c3ccco3)c2C)c1 | -2.71% (inactive)
40 | COc1ccc(O)c(C=NNC(=O)CN2CCS(=O)(=O)CC2)c1 | -0.335% (inactive)
41 | CC(=NNC(=O)c1cc(-c2ccc(Br)s2)[nH]n1)c1ccncc1 | -6.85% (inactive)
42 | CC1(C)SC2C(NC(=O)COc3ccccc3)C(=O)N2C1C(=O)O (centres undefined) | 101% (active)
43 | Cc1ccccc1NC(=S)NNC(=O)c1cccc(Br)c1 | 23.5% (inactive)
44 | O=C1C2N=NN(CC(=O)N3N=C(c4cccc5ccccc45)CC3c3ccccc3)C2C(=O)N1c1ccccc1 (centres undefined) | -9.34% (inactive)
45 | C#CCOCCOCCOCCNc1nc(N2CCN(C(=O)C(CCCCN)n3cc(C(N)CC(C)C)nn3)CC2)nc(N2CCN(C(=O)C(CCCCN)n3cc(C(N)CC(C)C)nn3)CC2)n1 (centres undefined) | 0.321% (inactive)
46 | CCCC12CN3CCN(CC(C3)C1=NNC(=O)Nc1ccccc1)C2 | 1.17% (inactive)
47 | CCCc1cc(-c2nc(-c3ccc(C)cc3)cs2)ccn1 | 16.9% (inactive)
48 | COc1ccc(C=NNC(=O)COc2ccc(C(C)(C)C)cc2)cc1Cn1nc(C)cc1C | 0.349% (inactive)

Row | Structure (SMILES) | growth inhibition
49 | CSc1ccc(C2=CC(=O)CC(c3ccc(F)cc3)C2)cc1 (centres undefined) | -1.01% (inactive)
50 | COC(=O)c1ccc(C23CC4(C2)C(CN(Cc2cccnc2)C4c2ccccc2)C3c2ccc(Cl)nc2)cc1 (centres undefined) | 8.61% (inactive)
51 | COc1ccc(C(=O)/C=C/c2cccnc2)c(OC)c1 | 5.58% (inactive)
52 | C[C@]12CCC3c4ccc(OC(=O)c5ccccc5)cc4CCC3C1CCC2O (some centres undefined) | 19.4% (inactive)
53 | CCCc1c(C(=O)NN=Cc2ccncc2)nnn1-c1nonc1N | -1.92% (inactive)
54 | Cc1c(O)ccc(C(Cc2ccc3ccccc3n2)=NN)c1O | 7.02% (inactive)
55 | O=C(Nc1ccccc1)Oc1cccc2cccnc12 | 99.7% (active)
56 | COc1cccc(C=NNC(=O)c2ccccc2NC(=O)c2ccco2)c1OC | 17.5% (inactive)
57 | O=C(Nc1ccccc1)c1nnsc1S(=O)(=O)c1ccc(Cl)cc1 | 100% (active)
58 | O=C(NN=Cc1ccc(-c2ccc(Cl)c(Cl)c2)o1)C(=O)N1CCCC1 | -5.08% (inactive)
59 | O=C(CNC(=O)c1ccco1)NN=Cc1ccc(O)cc1O | 4.74% (inactive)
60 | CC(C)=CCc1ccc(O)c(=O)cc1C(C)C | -4.82% (inactive)
61 | Cc1cc(C(=O)NNC(=S)Nc2ccccc2C)cs1 | -0.4% (inactive)
62 | O=C(c1cccc([N+](=O)[O-])c1)N1CCN(Cc2ccccc2)CC1 | 9.07% (inactive)
63 | Cc1cc(C)n(C(=O)CCNC(=O)c2ccccc2Cl)n1 | -2.2% (inactive)
64 | O=C(NN=Cc1ccc(F)cc1)c1ccc(F)cc1 | 3.85% (inactive)
65 | COc1ccccc1NC(=S)N1CCN(c2ccc(F)cc2)CC1 | 6.45% (inactive)
66 | CC1(C)c2[nH]c3ccccc3c2CC2C(=O)N(Cc3ccccc3F)C(=O)N21 (centres undefined) | 2.24% (inactive) and -4.9% (inactive)
67 | C/[N+]([O-])=C\c1ccc([N+](=O)[O-])o1 | 96.9% (active)
68 | CC(=NOCC(=O)OCC(=O)Nc1cc(S(C)(=O)=O)ccc1Cl)c1ccc2c(c1)OCO2 | 4.9% (inactive)
69 | CCC1=C2CCC3C(=O)N(C)C(=O)C3C2[C@@]2(Cc3ccccc3)C(=NCCOC)OC(=O)N2C1=O (some centres undefined) | -1.76% (inactive)
70 | CCOC(=O)C1=C(c2ccc(OC)cc2)C(=O)c2ccccc2C1=O | 98.1% (active)
71 | Cc1c(CCOC(=O)CC23CC4CC(CC(C)(C4)C2)C3)sc[n+]1Cc1ccc([N+](=O)[O-])cc1 | 101% (active) and 100% (active)
72 | CCCc1noc2c1C(=NO)CCC2 | 0.229% (inactive)

Row | Structure (SMILES) | growth inhibition
73 | CC(=O)C(=NNc1ccccc1)Sc1nnc(-c2ccccc2)n1-c1ccccc1 | -0.945% (inactive)
74 | COc1cccc(-c2nnc(NC(=O)c3ccc(S(=O)(=O)N(CC(C)C)CC(C)C)cc3)o2)c1 | 100% (active)
75 | CCC(=O)Nc1cccc(C2=NOC3(C2)CC(C(N)=O)N(C(=O)COc2ccc(Cl)cc2)C3)c1 (centres undefined) | 3.89% (inactive)
76 | Cc1ccc(OCC(=O)NN=Cc2ccc3c(c2)OCO3)cc1C | -11% (inactive)
77 | Cc1ccc(-c2csc(-c3c[nH]c4ccccc34)n2)cc1 | 89.5% (active)
78 | CS(=O)(=O)c1ccc(CNC(=O)[C@]2(C(F)(F)F)CC(CCc3ccccc3)CCCO2)cc1 (some centres undefined) | -0.803% (inactive)
79 | COc1c(N2CCN(C(=S)Nc3ccccc3F)C(C)C2)c(F)cc2c(=O)c(C(=O)O)cn(C3CC3)c12 (centres undefined) | 100% (active)
80 | COc1ccc2c(C)cc3nnnn3c2c1 | 3.97% (inactive)
81 | COc1ccc(CN(Cc2ccc(OC)cc2)C(=O)c2cccs2)cc1 | 43.4% (inactive)
82 | O=C(NN=Cc1cccnc1)C1CC1(c1ccccc1)c1ccccc1 (centres undefined) | 9.47% (inactive)
83 | S=C(Nc1ccccc1)Nc1ccc2ccccc2c1 | -7.81% (inactive)
84 | COc1ccc(C=NNc2nn3cnnc3c3ccccc23)cc1 | 12.2% (inactive)
85 | CON=CCC(=O)c1cnc(-c2ccc(Cl)cc2)s1 | 87.5% (active)
86 | COc1cc(OC)c(S(=O)(=O)Nc2ccccc2C(=O)O)cc1S(=O)(=O)Nc1ccccc1C(=O)O | 7.58% (inactive)
87 | N=C1C(c2nc3ccccc3s2)=C(O)CN1NC(=O)c1ccc([N+](=O)[O-])cc1 | -0.97% (inactive)
88 | COC(=O)Cc1ccc(OCC(=O)NC2CCCC2)cc1 | 5.86% (inactive)
89 | Cc1cccc(NC(=S)NN=C(c2ccccc2)C(C)C)c1 | 36.3% (inactive)
90 | O=C(C(=NO)n1cncn1)c1ccc(Cl)cc1Cl | 18.1% (inactive)
91 | O=C(Oc1ccc(C=NNc2ccccc2)cc1)c1ccccc1 | -8.03% (inactive)
92 | CCOc1ccc(-c2nnc3ccc(SC)nn23)cc1 | 0.868% (inactive)
93 | CSCc1cc(N2CCOCC2)nc(SCc2ccc(Cl)cc2Cl)n1 | 93.1% (active)
94 | N#CC(=NNc1ccc(Cl)cc1)C(=N)N1CCCCC1 | -11.7% (inactive)
